Test results as given in PubChem BioAssay (NCATS).
Records with an inconclusive call do not appear. Where a call stands in place of a potency, no number is given. Unmarked numbers belong to inactive results. Activity calls are given as the source filed them. Calls come from the whole dose curve.
Potency is the fitted concentration of half-maximal effect.

Assay: Cytotoxicity counterscreen for inhibitors of SARS-CoV-2 cell entry (AID 1645845); note: nearly all actives have a fitted effect of over 50% in size
Conditions: cell viability (SARS-CoV-2 entry assay cells); series mostly up to 57.1 µM; activity change, negative = cytotoxicity: at the top concentration
Summary of the method: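 Expi293F/hACE2 cells seeded overnight; cpd pin-transferred in DMSO, 1 h preincubation, + media, 48 h 37 C 5% CO2; ATPLite 1step luminescence; normalized to cells and no cells.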
With `CC(=O)N(CC(C)C(=O)O)c1c(I)cc(I)c(N)c1I` (stereo not drawn) the “activity change, negative = cytotoxicity” value was 1.28%.
In the case of `O=C(c1ccc(F)c(F)c1Nc1ccc(I)cc1F)N1CC(O)([C@@H]2CCCCN2)C1`, the Potency is reported as 31.6 µM (active).
For `O=C(Nc1ccc(O)cc1)c1ccccc1O`, the “activity change, negative = cytotoxicity” value was -18.2%.
With `COC(=O)[C@H]1[C@H]2C[C@@H]3c4[nH]c5cc(OC)ccc5c4CCN3C[C@H]2C[C@@H](OC(=O)/C=C/c2cc(OC)c(OC)c(OC)c2)[C@@H]1OC` the “outcome” value was “inactive [at 19 µM]”.
With `Cc1c(C)c2c(c(C)c1OC(=O)CCC(=O)O)CC[C@@](C)(CCC[C@H](C)CCC[C@H](C)CCCC(C)C)O2` the “outcome” value was “inactive”.
For `C#C[C@]1(OC(C)=O)CC[C@H]2[C@@H]3CCC4=CC(=O)CC[C@@H]4[C@H]3CC[C@@]21C`, the “activity change, negative = cytotoxicity” value was -26.9%.
With `CCCCN(CCCC)C(=S)[S-].CCCCN(CCCC)C(=S)[S-].[Zn+2]` the “outcome” value was “inactive”.
For `CC(OC(=O)NCC1(CC(=O)O)CCCCC1)OC(=O)C(C)C` (stereo not drawn), the “outcome” value was “inactive”.
For `CC1CCCC(C)N1C(=S)Nc1cccc(C(F)(F)F)c1` (stereo not drawn), the “activity change, negative = cytotoxicity” value was 3.61%.
With `CCN(CC)CCOc1ccc2nc(N(C)C)sc2c1` the “activity change, negative = cytotoxicity” value was -16.4% [at 114 µM].
For `CCN(CC)C(=O)[C@]1(c2ccccc2)C[C@H]1CN`, the “outcome” value was “inactive”.
With `N[C@H](Cc1cnc[nH]1)C(=O)O` the “outcome” value was “inactive”.
With `CCCCCCCCCCCCCCCCCC(=O)NCCCC[C@H](NC(=O)CC[C@@H](NC(=O)[C@H](C)NC(=O)[C@@H](C)O[C@H]1[C@H](O)[C@@H](CO)OC(O)[C@@H]1NC(C)=O)C(N)=O)C(=O)O` (stereo partly drawn) the “outcome” value was “inactive”.
With `CN1N=C2CCN(C(=O)[C@H](COCc3ccccc3)NC(=O)C(C)(C)N)C[C@]2(Cc2ccccc2)C1=O` the “outcome” value was “inactive”.
With `CCC(c1ccccc1)c1c(O)c2ccccc2oc1=O` (stereo not drawn) the “outcome” value was “inactive”.
In the case of `CCCCC(=O)N(Cc1ccc(-c2ccccc2-c2nn[nH]n2)cc1)[C@H](C(=O)O)C(C)C`, the “activity change, negative = cytotoxicity” value is reported as -1.32%.
With `CC1CCCCN1CCCOC(=O)c1ccccc1` (stereo not drawn) the “outcome” value was “inactive”.
With `N=C(N)c1ccc(/C=C/c2ccc(C(=N)N)cc2O)cc1` the “outcome” value was “inactive”.
With `CCCCCCCCCCCCCCCC(=O)OCC(O)C1OC(=O)C(O)=C1O` (stereo not drawn) the “activity change, negative = cytotoxicity” value was 3.46%.
In the case of `C=C1c2c(Cl)ccc(O)c2C(O)=C2C(=O)[C@@]3(O)C(O)=C(C(N)=O)C(=O)[C@@H](N(C)C)[C@@H]3[C@@H](O)[C@H]12`, the “activity change, negative = cytotoxicity” value is reported as -17%.
With `CN(C)CCC(O)(c1ccccc1)c1ccccc1Cl` (stereo not drawn) the “outcome” value was “inactive”.
With `CC(C)N(CCCCOCC(=O)NS(C)(=O)=O)c1cnc(-c2ccccc2)c(-c2ccccc2)n1` the “outcome” value was “inactive”.
For `O=C(O)[C@H]1OC(O)[C@H](O)[C@@H](O)[C@@H]1O` (stereo partly drawn), the “outcome” value was “inactive”.
In the case of `O=C(O)C[C@@H]1CC[C@H](NC(=O)Cc2cccs2)B(O)O1`, the “outcome” value is reported as “inactive”.
With `CNCc1cc(-c2ccccc2F)n(S(=O)(=O)c2cccnc2)c1` the “outcome” value was “inactive”.
In the case of `CCC(=O)O[C@@H](OP(=O)(CCCCc1ccccc1)CC(=O)N1C[C@H](C2CCCCC2)C[C@H]1C(=O)O)C(C)C` (stereo partly drawn), the outcome is reported as “inactive [at 11.3 µM]”.
With `CN1c2c(nc(N)[nH]c2=O)NC[C@@H]1CNc1ccc(C(=O)N[C@@H](CCC(=O)O)C(=O)O)cc1` the outcome was “inactive [at 5.25 µM]”.
For `C[C@H](Cc1cc2c(c(C(N)=O)c1)N(CCCO)CC2)NCCOc1ccccc1OCC(F)(F)F`, the “activity change, negative = cytotoxicity” value was -18.5%.
For `CCCCCCCCCCCCOC(=O)CS(=O)(=O)O`, the “outcome” value was “inactive”.
For `O=C(O)c1cc2ccccc2c(Cc2c(O)c(C(=O)O)cc3ccccc23)c1O`, the “activity change, negative = cytotoxicity” value was -1.69%.
For `CN[C@@H]1[C@@H](O)[C@@H](O[C@@H]2[C@@H](O)[C@H](OC3O[C@H](CN)[C@@H](O)[C@H](O)[C@H]3O)[C@@H](N)C[C@H]2NC(=O)[C@@H](O)CN)OC[C@]1(C)O` (stereo partly drawn), the “activity change, negative = cytotoxicity” value was -12.8% [at 27.1 µM].
In the case of `O=C(O)C(O)C(O)C(=O)O` (stereo not drawn), the “outcome” value is reported as “inactive”.
For `CC(C)(C)C(=O)OCOC(=O)[C@@H]1N2C(=O)[C@@H](N=CN3CCCCCC3)[C@H]2SC1(C)C`, the “activity change, negative = cytotoxicity” value was 2.98%.
In the case of `CC(=O)Nc1c(I)c(C(=O)N[C@H]2C(O)O[C@H](CO)[C@@H](O)[C@@H]2O)c(I)c(N(C)C(C)=O)c1I` (stereo partly drawn), the “outcome” value is reported as “inactive”.
In the case of `COc1nc2ccc(Br)cc2cc1[C@@H](c1ccccc1)[C@@](O)(CCN(C)C)c1cccc2ccccc12`, the “activity change, negative = cytotoxicity” value is reported as -7.94%.
In the case of `COc1cc(N)cn[n+]1-c1ccccc1`, the “outcome” value is reported as “inactive”.
With `CON=C1C[C@]2(C[C@@H]3C[C@@H](C/C=C(\C)C[C@@H](C)/C=C/C=C4\CO[C@@H]5[C@H](O)C(C)=C[C@@H](C(=O)O3)[C@]45O)O2)O[C@H](/C(C)=C/C(C)C)[C@H]1C` the “activity change, negative = cytotoxicity” value was -19.6%.
For `OC(c1ccccc1)(c1ccccc1)C12CC[N+](CCOCc3ccccc3)(CC1)CC2`, the “activity change, negative = cytotoxicity” value was 0.884%.
